PLCb3 inh: inhibitors of human phospholipase C beta3. AID 720704. actives 0.18% (n = 370,000). Q01970. inhibition, % at 12.2 µM. Purified PLC-beta3, fluorogenic substrate, fluorescence; in the data active = inhibition above about 11%;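 note: 0% = median of compound wells on plate and 100% = full blocker control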
proKLK7 act: activates the human kallikrein-7 zymogen; P49862; purified proKLK7, EDANS-DABCYL substrate fluorescence; 100% is mature enzyme control, 0% vehicle; activation, % at 7 µM; actives 0.9% (n = 370,000);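 active = activation above the mean of all tested compounds plus 3 SD, computed per campaign excluding outliers beyond control limits, cut at about 13% in these data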
PLCg1 inh: blocks human PLC-gamma1 enzyme activity; AID 720700; inhibition, % at 12.2 µM; actives 0.84% (n = 370,000); purified PLC-gamma1, fluorogenic substrate, fluorescence; P19174
ADAM17 inh: ADAM17 inhibition, QFRET primary screen; P78536; inhibition, % at 6.95 µM; recombinant ADAM17, EDANS/DABCYL FRET peptide cleavage; actives 0.83% (n = 370,000);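 active = inhibition above the mean of compounds lying between control limits plus 3 SD, set per campaign, cut at about 8.5% in these data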;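 note: 0% = DMSO-only wells as the low control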
sPLA2-III inh: Inhibits HGIII-sPLA2 liposome hydrolysis, primary screen. inhibition, % at 12.2 µM. AID 743126. actives 0.56% (n = 370,000). QFRET BODIPY PC-A2 liposome hydrolysis, fluorescence;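 active = inhibition above mean plus 3 SD of compounds lying within the high and low control bounds, cut at about 19% in these data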;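 note: 0% = median of test compound wells and 100% = no enzyme DMSO wells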
Target sequence (Q9NZ20 whole entry, looked up): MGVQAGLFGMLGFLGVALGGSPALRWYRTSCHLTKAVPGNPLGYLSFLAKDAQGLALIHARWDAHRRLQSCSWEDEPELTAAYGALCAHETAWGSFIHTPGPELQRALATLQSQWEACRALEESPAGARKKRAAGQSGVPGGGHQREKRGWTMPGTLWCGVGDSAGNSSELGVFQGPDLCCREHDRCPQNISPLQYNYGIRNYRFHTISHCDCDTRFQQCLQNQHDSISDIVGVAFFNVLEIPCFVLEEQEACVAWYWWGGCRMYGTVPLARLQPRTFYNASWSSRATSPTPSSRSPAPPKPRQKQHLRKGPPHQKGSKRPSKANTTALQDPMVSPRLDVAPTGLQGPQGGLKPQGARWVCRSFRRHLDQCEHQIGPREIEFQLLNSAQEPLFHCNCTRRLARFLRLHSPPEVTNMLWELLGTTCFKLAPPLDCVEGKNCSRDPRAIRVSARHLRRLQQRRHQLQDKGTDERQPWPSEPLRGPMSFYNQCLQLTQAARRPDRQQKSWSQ
ADAM10 inh: inhibits human ADAM10 | recombinant ADAM10, EDANS/DABCYL FRET peptide cleavage, 3 h | actives 0.62% (n = 370,000) | AID 720582 | O14672 | inhibition, % at 7 µM;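 active = inhibition above a per-campaign cutoff equal to the mean of compounds falling between control-based bounds plus 3 SD, cut at about 20% in these data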;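 note: 0% = DMSO wells while the 100% control is not disclosed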
PLCg1 ctr: inhibits human PLC-gamma1 in PLC-beta3 counter-screen; shares compounds with PLCg1 inh; purified PLC-gamma1, fluorogenic substrate, fluorescence; inhibition, % at 12.3 µM; actives 3.1% (n = 3,300)
PLCb3 confirm: human PLC-beta3 inhibition, confirmation; purified PLC-beta3, fluorogenic substrate fluorescence; inhibition, % at 12.3 µM; AID 743261; shares compounds with PLCg1 inh; actives 1% (n = 3,300); in the data active = inhibition above about 11%
* = called active by the depositor; i = inactive; . = no result given; ! = not active in a repeat. Most compounds without a hit are left out; they make up all but 3.4% or so of the library. Cut-off read from the data, not from the text of the source, unless noted: active = inhibition above about 9.5%; inactive = the rest.

SMILES | PLCb3 inh | proKLK7 act | PLCg1 inh | ADAM17 inh | sPLA2-III inh | ADAM10 inh | PLCg1 ctr | PLCb3 confirm
COc1cccc(C(c2nnnn2-c2c(C)cccc2C)N2CCN(C/C=C/c3ccccc3)CC2)c1OC (stereo unspecified) | 3 | -1 | 4 | 7 | -6 | 7 | . | .
COC(=O)C1=C(C)N(Cc2cccc(C(F)(F)F)c2)C(=NCc2ccccc2C(F)(F)F)NC1c1cccc(C(F)(F)F)c1 (stereo unspecified) | 6 | 0 | 5 | -1 | -11 | -1 | . | .
CC(=O)Nc1nnc(CCS(=O)(=O)c2ccc(C)c(C)c2)s1 | 10 | 0 | 14* | -1 | 9 | -3 | -3 | -1
COc1ccc(CNC(=O)C(=O)NCC2OCCN2S(=O)(=O)c2ccc(F)cc2)cc1 (stereo unspecified) | -2 | 0 | 2 | 4 | -1 | 9 | . | .
COC(=O)[C@@H](N[C@H](/C=C/c1ccccc1)[C@@H](O)Cc1ccccc1)C(C)C | 1 | 0 | 1 | 2 | -10 | 2 | . | .
CC(=O)Nc1ccc(N2C(=O)CSC2c2c(F)cccc2Cl)cc1 (stereo unspecified) | 14* | 0 | 8 | 1 | 0 | 15 | -2 | -2
CC(C)(C)N(NC(=O)Nc1ccccc1)C(=O)c1ccccc1 | 8 | 0 | 13* | -2 | 2 | 2 | -4 | 2
CC(Oc1ccccc1)C(=O)Nc1cccc(NC(=O)c2ccco2)c1 (stereo unspecified) | 6 | 0 | 11* | 7 | -1 | 11 | -5 | -1
CCCCNc1ncnc2c1cnn2-c1ccc(C)cc1C | 10 | 0 | 11* | 4 | 4 | 16 | -5 | 0
Cc1ccc(/C(N)=N/OC(=O)c2ccc(Cl)cc2Cl)cc1 | 13* | 0 | 6 | 0 | -2 | 5 | -1 | -1
O=C(CNC(=O)C1CCCCC1)Nc1cc(Cl)ccc1Cl | 8 | 0 | 11* | 3 | 3 | 10 | -2 | 3
CN(C)S(=O)(=O)c1cccc(NC(=S)N/N=C/c2cccc(O)c2)c1 | 6 | 0 | 1 | 8 | -9 | 12 | . | .
O=C(Oc1ccc([N+](=O)[O-])cc1)C1CC(=O)N(c2ccc3c(c2)OCCO3)C1 (stereo unspecified) | 1 | -1 | 13* | 6 | 7 | -6 | -3 | -1
CCOc1ccc(NC(=O)CCNC(=O)Cn2cnc3ccccc3c2=O)cc1 | -9 | -1 | 9.6* | -4 | 7 | 3 | -1 | 1
CCC(=O)c1ccc(OC(=O)N2CCOCC2)cc1 | -4 | 0 | -1 | -5 | 3 | -3 | . | .
CC(C)NC(=O)OC[C@H]1O[C@H](C#Cc2ccc(C(C)(C)C)cc2)C=C[C@H]1O | -1 | 0 | -1 | -1 | 16 | -8 | . | .
CCOc1ccc(OCCCC(=O)NNC(=O)c2ccncc2)cc1 | 7 | 0 | 15* | 7 | 12 | 3 | 8 | 2
CC(=O)OCC(=O)Nc1ccc(Cl)cc1Cl | 3 | -1 | 10* | 3 | 12 | 9 | -5 | -2
Nc1ccc(N2CCOCC2)c2nonc12 | -12 | 2 | 31* | -1 | 5 | 2 | -4 | -1
CCCC(=O)NC(c1ccc(OC)c(OC)c1)c1cc(Cl)c2cccnc2c1O (stereo unspecified) | -4 | 0 | -2 | -4 | 5 | 13 | . | .
Cc1cc(S(=O)(=O)N(Cc2ccc(F)cc2)CC2CCCO2)ccc1-n1cnnn1 (stereo unspecified) | -2 | 0 | -1 | -2 | -1 | -1 | . | .
CC1CCCCC1N=CC1=C(O)CC(C)(C)CC1=O (stereo unspecified) | 10 | 0 | 11* | 2 | 0 | 2 | -4 | -2
COc1ccc(Nc2nc(C)nc3c2nnn3Cc2ccccc2Cl)c(OC)c1 | -14 | 0 | -11 | -4 | -2 | -9 | . | .
O=S(=O)(NC1CCCC1)c1ccccc1Br | 16* | 0 | 9 | 5 | 6 | 1 | -1 | 0
CCCC12CN3CC(C)(CN(C1)C3c1ccc3c(c1)OCO3)C2=O (stereo unspecified) | 2 | -1 | 0 | -4 | 4 | -6 | . | .
SMILES | PLCb3 inh | proKLK7 act | PLCg1 inh | ADAM17 inh | sPLA2-III inh | ADAM10 inh | PLCg1 ctr | PLCb3 confirm
O=C(OCC#CCSc1nnc(-c2cccc3ccccc23)o1)c1ccc(OC(F)(F)F)cc1 | -4 | . | -3 | -8 | 4 | -14 | . | .
O=C(Nc1ccccc1Cl)c1ccc(-n2cccn2)c([N+](=O)[O-])c1 | -3 | 0 | 11* | -3 | 7 | -1 | -4 | 0
COc1ccccc1C(=O)CSc1n[nH]c(N)n1 | 11* | -1 | 4 | 5 | 9 | 3 | -2 | 1
CC1CCCC(C)N1C(=O)COC(=O)c1ccc(O)cc1 (stereo unspecified) | 0 | 0 | 20* | 4 | 1 | 4 | -8 | -2
CC(NS(=O)(=O)c1ccc2c(c1)C(=O)c1cc(S(=O)(=O)NC(C)C(=O)O)ccc1-2)C(=O)O (stereo unspecified) | -2 | 1 | 15* | 5 | 4 | -6 | -8 | -4
COc1ccc(CNCCC(c2ccc(F)cc2)c2ccc(OC(C)C)cc2)cc1OC (stereo unspecified) | -2 | 1 | 11* | 1 | -10 | 13 | -4 | 2
C[C@H](CO)N1C[C@H](C)[C@@H](CN(C)C(=O)C2CC2)OCc2cn(nn2)CCCC1=O | -4 | 0 | 0 | -4 | 7 | -10 | . | .
Cc1[nH]c2ccccc2c1C(O)CN1CCC2(CC1)OCCO2 (stereo unspecified) | -15 | 1 | -5 | -3 | -4 | 3 | . | .
CCOC(=O)C1(Cc2ccccc2)CCN(Cc2ccccc2OC)CC1 | 5 | 0 | 1 | 2 | -9 | -2 | . | .
O=C(O)C(Cc1ccnc2ccccc12)=NO | -4 | 0 | 3 | -6 | -9 | -8 | . | .
Cn1c(/C=C/c2ccccc2)nc2ccccc21 | -367 | 7 | -257 | -244 | -3 | i | . | .
Cc1cccc(OCCCN2CCC(C(O)(c3ccccc3)c3ccccc3)CC2)c1 | 2 | 0 | 2 | -4 | -10 | -10 | . | .
O=C(NNC(=S)NC(=O)c1cccc([N+](=O)[O-])c1)c1ccc(O)cc1 | -6 | -1 | 5 | 0 | 16 | -8 | . | .
CC(C)(C)c1cc(C(=O)NNC(=O)Nc2ccccc2)n(Cc2ccccc2)n1 | 11 | 1 | 12* | 3 | -9 | 6 | 17* | 18*
O=C(CN1CCN(C(=O)N2CCCCC2)CC1)Nc1ccc(F)cc1 | -2 | 1 | 11* | -3 | 8 | -6 | 0 | -6
CCOc1cc(C(=O)NC2CCCCCCC2)cc(OCC)c1OCC | -3 | 1 | 5 | -1 | 5 | 6 | . | .
CC(C)[C@H]1CN=C2N(CCNC(=O)CCC3CCCCC3)[C@H](Cc3ccc(O)cc3)CN21 | 6 | 0 | 18* | 5 | -7 | -2 | 4 | 6

Compound activity from PubChem.
